NS1 function inh: qHTS Assay for Inhibitors of Influenza NS1 Protein Function; actives 0.4% (n = 270,000); Potency, µM (top dose mostly 46.1 µM), inactives show at the highest dose activity, positive = more growth; AID 2326, 2010; calls by dose curve; further: potency means the concentration at half of the fitted maximal effect; actives are rising curves; nearly all actives have a fitted effect of over 50% in size
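Growth recovery, yeast-based: influenza A NS1 expressed in S. cerevisiae causes slow growth, and suppressors are detected by OD600. The parent strain without NS1 is used as positive control.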
LmPK inh: qHTS Assay for Inhibitors of Leishmania Mexicana Pyruvate Kinase (LmPK); AID 1721, 2009; actives 0.37% (n = 290,000); purified LmPK, Kinase-Glo ATP luminescence, 1 h; Potency, µM (highest dose often 57.5 µM), for the others: top-dose activity change, negative = inhibition, hits mostly inhibitors; Q27686; further: potency means the concentration at half of the fitted maximal effect; on the % scale 0 is the no-effect control and ±100 the full control effect
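Kinase-Glo luminescence read after 1 h RT reaction of 0.1 nM LmPK with 0.5 mM PEP and 0.1 mM ADP. Activity scaled between uninhibited and enzyme-free controls.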
Giardia FBPA inh: qHTS Assay for Inhibitors of Fructose-1,6-bisphosphate Aldolase from Giardia Lamblia; A8B2U2; purified Giardia FBPA; Potency, µM (titrated, usually from 59.6 µM), without a hit: top-dose activity, negative = inhibition, hits mostly inhibitors; actives 0.71% (n = 290,000); further: potency means the concentration at half of the fitted maximal effect; on the % scale 0 is the no-effect control and ±100 the full control effect; nearly all actives have a fitted effect of over 55% in size
Target sequence (A8B2U2 whole entry, looked up): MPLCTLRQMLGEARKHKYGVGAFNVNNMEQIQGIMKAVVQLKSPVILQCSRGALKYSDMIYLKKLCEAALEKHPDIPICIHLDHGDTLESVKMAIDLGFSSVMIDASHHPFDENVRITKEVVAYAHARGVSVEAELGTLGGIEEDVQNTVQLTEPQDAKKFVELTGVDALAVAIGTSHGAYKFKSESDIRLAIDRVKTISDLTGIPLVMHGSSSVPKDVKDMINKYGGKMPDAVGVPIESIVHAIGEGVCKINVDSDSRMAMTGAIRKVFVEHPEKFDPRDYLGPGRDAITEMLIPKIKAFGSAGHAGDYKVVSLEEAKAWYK
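40 nM FBPA preincubated 10 min at RT with compound (up to 57.5 uM final), then substrate plus GAPDH/TPI/NAD/arsenate coupling and diaphorase/resazurin added. Fluorescence read after 20 min at RT, 525/598 nm.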
Cycloheximide cs: Cycloheximide Counterscreen for Small Molecule Inhibitors of Shiga Toxin | cell reporter, cycloheximide protein synthesis inhibition counterscreen | max response, % | actives 12% (n = 300,000) | AID 2314, 2010; in the data active means max response mostly above about 13%, no sharp cut-off; inactive means mostly below about 14%; further: read at 38.3 µM for the half of the compounds with a filed dose; 0% is about no effect
Shiga toxin inh: A qHTS for Small Molecule Inhibitors of Shiga Toxin. Vero cells, Shiga toxin protein synthesis inhibition reporter. inhibition, % at 38.7 µM. actives 9.2% (n = 290,000). AID 2315, 2010; in the data active means inhibition mostly above about 28%, no sharp cut-off; inactive means mostly below about 43%; further: 0% is about no effect
* = called active by the depositor; ? = inconclusive; · = not tested or not shown; ! = a repeat was not active; [ ] = dose if it differs, or a comment. In the library only some 14% were active in any assay of this set; here they are far more common. Unless noted, the call rests on the fitted dose curve; in most records, active means well fitted curve in the direction sought with a large enough effect; inconclusive means small, poorly fitted or top-dose-only effect, or another doubt; inactive means no such curve, though single readings can be large; an effect the other way counts as inactive or inconclusive.

SMILES | NS1 function inh | LmPK inh | Giardia FBPA inh | Cycloheximide cs | Shiga toxin inh
Cn1cnnc1SCc1nc(N)nc(Nc2ccccc2)n1 | 11.9% | -1.9% | -1.8% | 3.4 | 27.7
COc1ccc(/C=N/n2c(-c3ccccc3)n[nH]c2=S)cc1 | -8.1% | -10.2% | ? | -4.0 | -9.3
Cc1cc(Cl)cc2c(N=Nc3ccccc3C(=O)O)c(O)[nH]c12 | 1.0% | -8.9% | -10.9% | 7.4 | 13.0
O=C(Cc1ccccc1)NC(=S)Nc1ccc2oc(-c3ccccc3F)nc2c1 | -7.2% | 0.7% | 3.5% | 29.3 | 50.0*
CN(C)CCCN(C(=O)COc1ccc(Cl)cc1)c1nc2cc3c(cc2s1)OCO3 | 2.9% | 0.1% | -7.8% | -4.3 | -23.0
COC(=O)Nc1nnc(-c2ccccc2OC)s1 | -7.9% | -29.8% | -8.0% | 37.9* | 74.3*
O=C(NCc1ccco1)C(=O)NCc1ccccc1Cl | 2.8% | 4.0% | 8.1% | 29.9* | 24.3
CC(=O)Nc1ccc(NC(=O)N2CCCCC2)cc1 | ? | -14.1% | 0.5% | 6.3 | 13.3
CCCN(CCC)CC(C)(C)NS(=O)(=O)c1ccc(Cl)cc1 | 7.5% | -1.2% | ? | -2.7 | -5.5
COc1ccccc1OCCn1nnc2ccccc21 | -1.7% | -12.1% | -2.0% | 34.1* | 103.5*
CCCCN(Cc1cc2cc(OC)ccc2[nH]c1=O)S(=O)(=O)c1ccc(C)cc1 | 16.1% | -4.6% | -19.5% | -2.2 | -1.4
COc1ccccc1-c1ccc(Nc2cccc(C(C)=O)c2)nn1 | -10.4% | 1.1% | -10.7% | 37.2* | 73.8*
O=C(N/N=C1\CC2CC=CC12)c1ccc(O)cc1 (configuration not stated) | · | 0.2% | -6.6% | 29.8* | 51.0*
CC(=O)N1N=C(c2ccc(C)cc2)OC1c1ccc(C(C)C)cc1 (configuration not stated) | 3.3% | -9.6% | · | 38.3* | 163.9*
O=C(NCc1ccco1)c1ccccc1 | -5.5% | -7.4% | 0.4% | -0.4 | -3.5
COc1ccccc1Oc1ccc2c(c1)C(=O)N(c1cccc(O)c1)C2=O | -13.4% | 5.7% | -24.7% | 27.8* | 38.4*
CC1(C)Cc2c(cnn2-c2ccc(F)cc2)C(NC(=O)c2ccco2)C1 (configuration not stated) | 1.0% | -4.0% | · | 12.6 | 22.4*
O=C(O)CCc1ccc(-c2cccs2)n1NC(=O)c1ccco1 | 7.0% | -1.4% | 0.7% | -2.3 | -5.1
Cc1cc(C(=O)CSc2n[nH]c(N)n2)c(C)n1-c1cccc(F)c1 | 5.0% | 1.2% | 2.3% | 20.5* | 72.9*
O=C(CSc1nnc2ncccn12)Nc1cccc2ccccc12 | -3.3% | 1.1% | 4.7% | -1.5 | -5.0
COC(=O)CN1C(=O)[C@H]2[C@@H](/C=C/c3ccccc3)N3C(=O)CN(Cc4ccccc4)C(=O)[C@@]3(C)[C@H]2C1=O | -4.7% | -0.2% | -8.2% | -0.8 | -4.8
O=C(O)c1ccccc1OCc1ccccc1Br | · | 1.6% | 7.0% | 3.5 | 11.0
CCOC(=O)c1c(C)oc2c1c(C(c1ccncc1)N1CCOCC1)c(O)c1ccccc12 (configuration not stated) | -103.7% | -2.1% | ? | 50.7* | 100.2*
CC(C)C[C@H](NC(=O)[C@@H](N)Cc1ccccc1)C(=O)N[C@@H](Cc1ccccc1)C(=O)N[C@@H](CCC(N)=O)C(=O)N1CCC[C@H]1C(=O)N[C@@H](CCC(N)=O)C(=O)N[C@@H](CCCN=C(N)N)C(=O)N[C@@H](Cc1ccccc1)C(N)=O | · | · | 3.7% | -1.2 | -11.2
COC(=O)Cn1cnc2c(cnn2-c2ccc(OC)cc2)c1=O | 13.3% | -1.1% | 12.6% | 22.8* | 42.0
SMILES | NS1 function inh | LmPK inh | Giardia FBPA inh | Cycloheximide cs | Shiga toxin inh
CCn1c(SCc2ccc(OC)c(F)c2)nc2ccccc2c1=O | 1.0% | 5.4% | 2.0% | 2.2 | 2.4
CC1(C)C(C(=O)OCC(Cl)(Cl)Cl)N2C(=O)C(NC(=O)Cc3ccccc3)C2S1=O (configuration not stated) | 3.6% | 3.9% | 7.6% | -1.7 | -4.2
CCOC(=O)C(=CNc1nc(-c2ccc3ccccc3c2)cs1)C(=O)OCC | -3.2% | -0.1% | 3.4% | 26.8* | 38.0*
COc1ccc(-c2ccc(SCc3ccccn3)nn2)cc1OC | · | 1.7% | ? | 28.8* | 35.1
CC(NC(=O)/C=C/c1ccco1)c1nc2ccccc2n1Cc1ccccc1F (configuration not stated) | 10.7% | 0.4% | 3.2% | 27.4* | 59.8
COc1ccc(Cl)cc1NC(=O)CN1C(=O)NC2(CCCC2)C1=O | -0.5% | 8.5% | -2.1% | -4.3 | -6.2
CSCC(=O)Nc1ccc(F)c(Cl)c1 | -3.3% | 9.8% | 0.9% | -1.2 | 22.9
COc1ccc([N+](=O)[O-])cc1NC(=O)COC(=O)c1ccccn1 | · | 3.8% | -24.8% | 19.4 | 14.1
S=c1[nH]c2cc3ccccc3cc2[nH]1 | -4.3% | -2.6% | -8.6% | 43.5*! | 97.7*!
CN(CC(=O)Nc1ccccc1Cl)C(=O)c1cccc(S(=O)(=O)N2CCN(c3ccc(F)cc3)CC2)c1 | -47.3% | -9.1% | · | 58.2* | 139.4*
S=c1[nH]nc(-c2ccc(Cl)cc2Cl)n1-c1ccc2c(c1)OCCO2 | 14.8% | ? | 1.1% | 20.6* | 46.3*
CCc1ccc(-c2csc3ncn(CC(=O)NCc4ccco4)c(=O)c23)cc1 | ? | 4.4% | 0.0% | 14.9* | 30.1*
CC(=O)NC1=C(OS(=O)(=O)c2ccc(C)cc2)CN(C)C1=O | -5.6% | · | · | · | ·
COCCNC(=S)Nc1ccc(Cl)c(Cl)c1 | -2.6% | 0.1% | 3.4% | 14.6* | 5.5
COc1ccc(NC(=O)c2cc(C(C)C)on2)c(OC)c1 | -14.0% | 5.6% | -9.4% | 53.4* | 113.9*
COc1cccc(/C=N/n2cnc3ccccc32)c1OC | -12.8% | -3.6% | 2.5% | 30.6* | 70.7
CN(CCCNC(=O)c1ccc(CS(=O)c2ccc(Br)cc2)o1)Cc1ccccc1 (configuration not stated) | -1.8% | -12.2% | · | -8.2 | -7.1
COCCNC(=O)c1ccc2c3n(nc2c1)-c1ccc(Cl)cc1CO3 | -4.8% | -9.0% | 2.5% | 7.5* | 44.1*
O=C(NCCO)c1ccc2c3n(nc2c1)-c1ccc(Cl)cc1CO3 | -4.9% | -10.1% | -4.0% | 54.1* | 79.2*
O=C(Nc1ccc(Cn2cccn2)cc1)c1ccc(COc2cccc(Br)c2)cc1 | -2.4% | -3.2% | -2.8% | 18.6* | 21.7
Cc1ccc(-c2ocnc2C(=O)N2CCOCC2)cc1 | -0.9% | 4.8% | 3.2% | -6.3 | 4.2
COc1ccc(OC)c(S(=O)(=O)Nc2c(C)n(C)n(-c3ccccc3)c2=O)c1 | 9.1% | 4.9% | 3.1% | 1.1 | -6.7
Cc1ccc(N=Cc2ccc(N(C)C)cc2)cc1 | -80.9% | 0.4% | -16.2% | 7.4 | -11.5
C/C(=N\Nc1nc(-c2cc(C)ccc2C)cs1)c1cc2ccccc2oc1=O | 26.7% | 0.1% | 0.7% | 0.6 | 2.2
N[C@H]1[C@@H](C(=O)O)[C@H]2C=C[C@H]1C2 | -11.8% | · | · | · | ·
SMILES | NS1 function inh | LmPK inh | Giardia FBPA inh | Cycloheximide cs | Shiga toxin inh
O=C(c1ccncc1)N1CCC2(CCN(Cc3ccccc3)CC2)CC1 | · | · | 3.1% | · | ·
O=C(OCCN1CCOCC1)c1ccc(Cl)cc1Cl | -5.6% | -2.2% | ? | 38.9* | 47.5*
O=C(O)c1ccc(N2CCCCC2)cc1 | 5.3% | -10.4% | 2.0% | -1.8 | -5.1
COc1ccc(/C=N/Nc2nc3ccccc3s2)cc1O | · | -5.4% | -9.7% | 32.6 | 68.1*
COc1cc(C=O)c(Br)cc1OCc1ccc(C)cc1 | -0.3% | 4.6% | -1.0% | 46.6* | 87.4*
Cc1nc(-c2ccc(NC(=O)C3CC3)cc2)cs1 | -30.3% | -6.9% | 1.8% | 22.7* | 80.6*

Source: PubChem BioAssay
